The supplement of paper PMC11732987, “Enantioselective OTUD7B fragment discovery through chemoproteomics screening and high-throughput optimisation” (Communications Chemistry, 2025)

How the values were obtained:
Assay in all cases: log2 ratio of Biotin-Ahx-Ub-VS probe labelling (fragment/DMSO); higher = less target engagement (more negative = stronger competition), active = hit call of the paper (q ≤ 0.05, log2 ratio ≤ -1)
Details in all cases: compound concentration: 200 uM; treatment time: 3 h
[1] = target: USP34 (UniProt Q70CQ2)
How it was run: (§1)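 Fragment (200 µM) or vehicle was incubated for 3 h with triplicate HEK293T lysate samples of 495 µg, which were then treated with Biotin-Ahx-Ub-VS at 0.5 µM final for 1 h. Labelled DUBs were enriched on NeutrAvidin, digested with LysC and trypsin, and analysed by diaPASEF LC-MS/MS. Values are average log2 fragment/vehicle ratios from an unpaired t-test on global-median-normalised Spectronaut label-free quantities, using proteins with ≥2 unique peptides.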

[2] = target: T1, USP36 (UniProt Q9P275)
T1 sequence (whole entry): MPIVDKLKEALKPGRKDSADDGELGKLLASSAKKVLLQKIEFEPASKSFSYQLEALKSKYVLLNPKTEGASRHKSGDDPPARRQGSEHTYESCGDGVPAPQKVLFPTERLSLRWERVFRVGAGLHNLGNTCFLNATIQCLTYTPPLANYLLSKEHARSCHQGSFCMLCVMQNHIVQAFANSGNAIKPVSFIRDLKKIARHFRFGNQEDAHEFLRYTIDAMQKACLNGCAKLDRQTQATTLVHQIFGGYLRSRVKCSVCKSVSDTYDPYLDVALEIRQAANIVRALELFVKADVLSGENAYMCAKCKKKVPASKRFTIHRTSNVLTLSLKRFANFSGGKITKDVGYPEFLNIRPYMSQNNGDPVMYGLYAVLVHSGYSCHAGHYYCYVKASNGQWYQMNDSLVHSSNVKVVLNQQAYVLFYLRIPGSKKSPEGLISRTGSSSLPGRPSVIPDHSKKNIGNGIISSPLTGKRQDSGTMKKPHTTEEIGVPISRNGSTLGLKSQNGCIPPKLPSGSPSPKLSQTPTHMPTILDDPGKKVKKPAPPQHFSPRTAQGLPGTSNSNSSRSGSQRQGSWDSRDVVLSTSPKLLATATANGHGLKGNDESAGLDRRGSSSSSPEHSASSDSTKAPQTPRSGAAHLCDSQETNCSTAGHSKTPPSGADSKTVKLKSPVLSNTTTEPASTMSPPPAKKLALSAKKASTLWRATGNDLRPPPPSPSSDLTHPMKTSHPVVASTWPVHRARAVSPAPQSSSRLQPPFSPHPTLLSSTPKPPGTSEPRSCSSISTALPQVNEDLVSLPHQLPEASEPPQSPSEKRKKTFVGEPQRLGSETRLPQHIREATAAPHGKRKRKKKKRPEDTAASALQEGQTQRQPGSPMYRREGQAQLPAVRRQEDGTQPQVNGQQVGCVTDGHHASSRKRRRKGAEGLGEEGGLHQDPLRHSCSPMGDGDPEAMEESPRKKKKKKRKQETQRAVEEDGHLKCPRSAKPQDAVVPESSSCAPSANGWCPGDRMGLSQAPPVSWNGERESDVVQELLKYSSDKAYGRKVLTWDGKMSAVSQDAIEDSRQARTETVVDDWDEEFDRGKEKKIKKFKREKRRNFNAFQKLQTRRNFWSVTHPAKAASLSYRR
How it was run: as §1

[3] = target: T2, USP38 (UniProt Q8NB14)
T2 sequence (whole entry): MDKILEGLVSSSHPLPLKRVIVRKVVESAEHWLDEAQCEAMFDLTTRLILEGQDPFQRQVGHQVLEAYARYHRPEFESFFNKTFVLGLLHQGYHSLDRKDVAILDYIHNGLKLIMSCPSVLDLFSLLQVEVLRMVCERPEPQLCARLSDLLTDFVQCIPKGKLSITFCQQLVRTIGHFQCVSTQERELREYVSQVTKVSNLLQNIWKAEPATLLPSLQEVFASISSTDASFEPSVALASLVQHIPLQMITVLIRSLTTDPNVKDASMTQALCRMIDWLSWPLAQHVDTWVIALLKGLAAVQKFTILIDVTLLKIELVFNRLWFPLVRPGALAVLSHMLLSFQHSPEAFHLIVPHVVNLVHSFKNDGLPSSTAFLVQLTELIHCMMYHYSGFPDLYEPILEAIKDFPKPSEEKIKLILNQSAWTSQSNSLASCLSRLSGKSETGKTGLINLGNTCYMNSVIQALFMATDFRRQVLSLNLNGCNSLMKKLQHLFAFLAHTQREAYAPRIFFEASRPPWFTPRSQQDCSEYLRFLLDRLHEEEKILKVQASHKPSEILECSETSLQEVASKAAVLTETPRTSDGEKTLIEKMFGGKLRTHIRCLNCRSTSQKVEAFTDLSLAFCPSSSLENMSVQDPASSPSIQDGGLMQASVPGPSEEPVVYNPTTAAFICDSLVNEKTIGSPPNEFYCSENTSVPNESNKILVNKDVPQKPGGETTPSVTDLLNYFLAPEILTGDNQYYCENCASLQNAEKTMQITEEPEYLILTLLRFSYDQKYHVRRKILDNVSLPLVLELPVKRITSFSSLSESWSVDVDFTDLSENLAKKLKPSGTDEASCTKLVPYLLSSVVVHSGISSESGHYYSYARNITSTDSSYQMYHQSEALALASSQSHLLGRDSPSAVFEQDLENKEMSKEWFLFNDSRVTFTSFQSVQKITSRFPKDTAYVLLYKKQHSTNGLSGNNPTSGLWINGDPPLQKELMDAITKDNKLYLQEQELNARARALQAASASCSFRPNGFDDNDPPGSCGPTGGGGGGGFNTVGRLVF
How it was run: as §1

[4] = target: T3, USP39 (UniProt Q53GS9)
T3 sequence (whole entry): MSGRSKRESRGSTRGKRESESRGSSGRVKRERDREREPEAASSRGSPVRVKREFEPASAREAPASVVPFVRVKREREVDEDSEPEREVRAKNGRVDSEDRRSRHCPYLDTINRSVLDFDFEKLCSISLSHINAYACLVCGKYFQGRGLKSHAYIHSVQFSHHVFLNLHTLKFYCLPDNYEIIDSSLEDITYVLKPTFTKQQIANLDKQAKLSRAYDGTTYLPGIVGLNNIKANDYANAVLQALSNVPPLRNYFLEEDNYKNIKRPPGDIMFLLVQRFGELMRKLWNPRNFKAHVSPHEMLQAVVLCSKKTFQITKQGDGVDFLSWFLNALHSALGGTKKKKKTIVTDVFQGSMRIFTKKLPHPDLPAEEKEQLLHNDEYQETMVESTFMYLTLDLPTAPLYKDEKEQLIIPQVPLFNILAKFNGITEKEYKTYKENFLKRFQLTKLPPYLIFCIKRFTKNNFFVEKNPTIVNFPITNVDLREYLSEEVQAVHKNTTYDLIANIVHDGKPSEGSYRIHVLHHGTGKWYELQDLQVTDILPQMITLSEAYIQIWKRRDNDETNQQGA
How it was run: as §1

[5] = target: T4, USP4 (UniProt Q13107)
T4 sequence (whole entry): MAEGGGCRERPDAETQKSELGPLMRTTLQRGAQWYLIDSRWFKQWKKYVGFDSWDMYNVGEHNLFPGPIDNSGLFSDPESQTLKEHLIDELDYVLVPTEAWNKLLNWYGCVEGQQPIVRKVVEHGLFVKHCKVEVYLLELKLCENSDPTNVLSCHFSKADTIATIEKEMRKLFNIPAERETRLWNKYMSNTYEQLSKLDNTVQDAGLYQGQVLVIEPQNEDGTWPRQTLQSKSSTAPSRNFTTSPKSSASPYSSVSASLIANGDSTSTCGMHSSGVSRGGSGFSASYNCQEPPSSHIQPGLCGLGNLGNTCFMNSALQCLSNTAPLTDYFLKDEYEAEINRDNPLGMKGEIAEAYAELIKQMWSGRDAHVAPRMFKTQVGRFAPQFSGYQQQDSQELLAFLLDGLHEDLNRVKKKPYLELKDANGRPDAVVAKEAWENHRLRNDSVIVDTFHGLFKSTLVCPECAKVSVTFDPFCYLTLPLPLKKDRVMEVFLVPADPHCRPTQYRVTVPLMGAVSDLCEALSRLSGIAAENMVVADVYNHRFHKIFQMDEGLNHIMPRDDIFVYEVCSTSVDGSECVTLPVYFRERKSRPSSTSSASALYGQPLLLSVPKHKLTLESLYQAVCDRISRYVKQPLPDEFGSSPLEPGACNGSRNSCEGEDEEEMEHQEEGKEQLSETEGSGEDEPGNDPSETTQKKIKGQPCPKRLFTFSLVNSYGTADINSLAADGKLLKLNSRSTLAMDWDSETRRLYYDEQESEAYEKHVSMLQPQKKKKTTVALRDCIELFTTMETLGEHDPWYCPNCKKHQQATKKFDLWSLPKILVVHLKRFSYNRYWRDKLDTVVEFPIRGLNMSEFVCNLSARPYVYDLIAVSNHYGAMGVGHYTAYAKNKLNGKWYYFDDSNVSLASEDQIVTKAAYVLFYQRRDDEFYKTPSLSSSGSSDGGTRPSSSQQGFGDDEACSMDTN
How it was run: as §1

Measured: log2 ratio of Biotin-Ahx-Ub-VS probe labelling

Sequence of USP34 (Q70CQ2 whole entry, the tested form may be a part): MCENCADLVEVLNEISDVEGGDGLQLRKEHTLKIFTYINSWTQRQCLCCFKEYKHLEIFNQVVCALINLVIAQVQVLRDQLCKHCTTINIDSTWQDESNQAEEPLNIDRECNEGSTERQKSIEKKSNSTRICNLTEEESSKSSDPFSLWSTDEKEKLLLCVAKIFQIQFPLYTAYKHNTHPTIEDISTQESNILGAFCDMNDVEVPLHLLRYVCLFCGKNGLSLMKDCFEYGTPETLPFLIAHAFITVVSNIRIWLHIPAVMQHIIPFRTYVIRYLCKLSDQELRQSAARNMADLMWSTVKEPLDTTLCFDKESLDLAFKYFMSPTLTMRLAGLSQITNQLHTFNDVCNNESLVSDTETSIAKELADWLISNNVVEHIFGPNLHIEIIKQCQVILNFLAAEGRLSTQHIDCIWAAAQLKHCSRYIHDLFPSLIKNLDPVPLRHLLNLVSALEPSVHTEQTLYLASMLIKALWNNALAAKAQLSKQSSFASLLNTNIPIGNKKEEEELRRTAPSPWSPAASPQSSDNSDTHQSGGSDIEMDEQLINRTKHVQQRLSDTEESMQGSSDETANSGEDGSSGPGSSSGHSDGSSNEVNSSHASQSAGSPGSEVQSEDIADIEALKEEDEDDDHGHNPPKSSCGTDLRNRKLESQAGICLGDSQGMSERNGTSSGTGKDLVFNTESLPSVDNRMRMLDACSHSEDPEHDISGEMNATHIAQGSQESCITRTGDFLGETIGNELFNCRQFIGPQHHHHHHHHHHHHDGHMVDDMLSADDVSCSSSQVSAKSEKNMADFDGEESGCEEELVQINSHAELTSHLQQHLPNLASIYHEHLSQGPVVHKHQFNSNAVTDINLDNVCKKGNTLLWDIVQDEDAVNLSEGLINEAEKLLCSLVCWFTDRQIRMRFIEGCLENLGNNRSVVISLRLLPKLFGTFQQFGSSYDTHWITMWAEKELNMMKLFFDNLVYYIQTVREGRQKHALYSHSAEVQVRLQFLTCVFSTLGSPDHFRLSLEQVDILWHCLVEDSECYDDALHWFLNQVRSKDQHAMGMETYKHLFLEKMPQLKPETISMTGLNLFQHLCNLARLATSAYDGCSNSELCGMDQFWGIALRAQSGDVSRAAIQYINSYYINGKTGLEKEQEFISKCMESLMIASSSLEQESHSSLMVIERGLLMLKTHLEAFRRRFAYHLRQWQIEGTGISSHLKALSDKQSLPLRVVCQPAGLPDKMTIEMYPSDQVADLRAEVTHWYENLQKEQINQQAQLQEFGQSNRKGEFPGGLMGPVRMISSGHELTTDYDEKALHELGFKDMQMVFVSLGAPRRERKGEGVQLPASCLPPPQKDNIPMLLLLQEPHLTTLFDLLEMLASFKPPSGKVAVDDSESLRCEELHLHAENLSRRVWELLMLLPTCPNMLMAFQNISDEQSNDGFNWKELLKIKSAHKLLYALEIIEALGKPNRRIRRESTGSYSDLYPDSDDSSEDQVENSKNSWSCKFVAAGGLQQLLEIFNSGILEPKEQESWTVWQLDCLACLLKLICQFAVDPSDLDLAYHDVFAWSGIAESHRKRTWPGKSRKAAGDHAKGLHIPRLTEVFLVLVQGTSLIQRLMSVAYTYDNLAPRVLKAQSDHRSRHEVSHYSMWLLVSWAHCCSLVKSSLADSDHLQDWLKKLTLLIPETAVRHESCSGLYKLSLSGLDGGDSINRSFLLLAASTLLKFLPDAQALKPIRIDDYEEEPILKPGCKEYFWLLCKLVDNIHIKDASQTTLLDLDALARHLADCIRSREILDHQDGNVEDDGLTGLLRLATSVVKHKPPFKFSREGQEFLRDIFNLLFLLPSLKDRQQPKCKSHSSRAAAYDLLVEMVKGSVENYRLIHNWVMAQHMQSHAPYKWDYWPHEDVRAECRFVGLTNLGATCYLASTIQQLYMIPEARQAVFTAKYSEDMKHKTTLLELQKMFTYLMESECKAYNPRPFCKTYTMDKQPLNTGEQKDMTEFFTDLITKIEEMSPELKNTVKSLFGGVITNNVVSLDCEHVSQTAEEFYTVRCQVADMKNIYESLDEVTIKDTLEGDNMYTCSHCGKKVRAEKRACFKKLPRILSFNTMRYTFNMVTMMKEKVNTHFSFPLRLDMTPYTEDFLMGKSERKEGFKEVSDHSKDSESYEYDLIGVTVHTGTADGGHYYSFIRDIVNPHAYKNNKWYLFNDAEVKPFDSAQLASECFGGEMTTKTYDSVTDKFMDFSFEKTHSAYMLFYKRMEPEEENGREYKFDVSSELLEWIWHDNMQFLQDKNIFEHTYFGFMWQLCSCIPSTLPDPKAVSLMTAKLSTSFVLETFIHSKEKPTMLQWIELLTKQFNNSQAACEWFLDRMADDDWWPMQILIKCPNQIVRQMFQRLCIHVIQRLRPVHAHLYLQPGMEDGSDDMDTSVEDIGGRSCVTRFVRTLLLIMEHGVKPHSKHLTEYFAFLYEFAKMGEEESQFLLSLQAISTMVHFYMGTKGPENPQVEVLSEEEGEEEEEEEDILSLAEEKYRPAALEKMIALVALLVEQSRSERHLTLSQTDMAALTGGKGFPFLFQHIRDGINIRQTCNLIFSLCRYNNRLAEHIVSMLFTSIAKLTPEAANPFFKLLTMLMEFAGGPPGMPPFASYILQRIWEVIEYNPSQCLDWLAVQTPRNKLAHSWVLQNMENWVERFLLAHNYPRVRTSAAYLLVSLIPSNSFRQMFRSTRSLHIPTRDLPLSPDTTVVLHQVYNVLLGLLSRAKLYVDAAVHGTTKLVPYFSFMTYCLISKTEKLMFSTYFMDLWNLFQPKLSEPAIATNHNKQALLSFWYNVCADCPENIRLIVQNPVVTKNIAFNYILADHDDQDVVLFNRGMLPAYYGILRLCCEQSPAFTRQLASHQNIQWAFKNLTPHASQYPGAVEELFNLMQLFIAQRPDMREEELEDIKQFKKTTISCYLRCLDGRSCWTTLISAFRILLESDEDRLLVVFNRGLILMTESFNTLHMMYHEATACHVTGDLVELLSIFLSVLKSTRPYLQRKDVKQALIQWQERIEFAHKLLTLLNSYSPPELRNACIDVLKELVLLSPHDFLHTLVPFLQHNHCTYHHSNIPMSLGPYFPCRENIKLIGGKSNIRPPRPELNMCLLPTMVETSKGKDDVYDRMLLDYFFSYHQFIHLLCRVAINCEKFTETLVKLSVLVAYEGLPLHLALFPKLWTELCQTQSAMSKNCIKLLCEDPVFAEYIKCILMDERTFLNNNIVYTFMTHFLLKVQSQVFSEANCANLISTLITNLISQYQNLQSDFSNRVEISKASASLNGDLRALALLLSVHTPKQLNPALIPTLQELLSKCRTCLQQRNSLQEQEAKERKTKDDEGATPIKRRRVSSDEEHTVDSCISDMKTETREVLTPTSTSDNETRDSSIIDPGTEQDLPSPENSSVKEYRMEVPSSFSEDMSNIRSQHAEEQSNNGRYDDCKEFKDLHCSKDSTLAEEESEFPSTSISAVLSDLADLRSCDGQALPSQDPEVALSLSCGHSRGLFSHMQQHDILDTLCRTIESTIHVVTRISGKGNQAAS

O=C(CCl)N1CCC(C(O)c2ccc(F)cc2)CC1 (stereo not given)
inactive: [1] -0.0791 | [2] 0.299 | [3] 0.282 | [4] 0.453 | [5] 0.032
